Screens as filed in PubChem.
Compounds with a hit are over-represented: about 21% of the library has one in this group of screens.
NS1 inh: blocks influenza NS1 protein function; Potency, µM (titrated, usually from 46.1 µM), for inactives: at the top dose activity, positive = more growth; 0.4% of 270,000 active; calls by dose curve; also: potency is read from the fitted curve at half-maximal effect; actives are rising curves; nearly all actives have a fitted effect of over 50% in size
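Recovery from NS1-induced slow growth read by OD600 in budding yeast switched to galactose assay medium (pH 6.0, -URA) at 1:100 dilution. Compound 23 nl per well; the matching strain lacking NS1 serves as control.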
Shiga inhibitor: blocks Shiga toxin action in Vero cells; 9.2% of 290,000 active; Vero cells, Shiga toxin protein synthesis inhibition reporter; inhibition, % at 38.7 µM; in the data active = inhibition mostly above about 28%, no sharp cut-off; inactive = mostly below about 43%; also: 0% is about no effect
Pf growth 48h: P. falciparum growth inhibition at 48 hours (one generation); P. falciparum luciferase growth in erythrocytes, 48 h; Potency, µM (doses to about 28.7 µM), for the others: at the top dose activity change, negative = inhibition, hits mostly inhibitors; 5.9% of 310,000 active; AID 504832; also: potency is read from the fitted curve at half-maximal effect; % is scaled to controls: 0 for no effect and ±100 for the full control effect
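A one-generation exposure of luciferase-tagged malaria parasites in RPMI 1640/Albumax erythrocyte culture, 37 C and 5% CO2. Inhibition is inferred from decreased luminescence after adding detection reagent.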
Pf growth 96h: inhibits malaria parasite growth, 96 h; P. falciparum luciferase reporter growth, 96 h; Potency, µM (top dose mostly 28.7 µM), for inactives: top-dose activity change, negative = inhibition, actives largely listed as inhibitors; 6.9% of 320,000 active; AID 504834; also: potency is read from the fitted curve at half-maximal effect; % is scaled to controls: 0 for no effect and ±100 for the full control effect
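P. falciparum expressing integrated firefly luciferase grown in erythrocytes (2% hematocrit, 0.05% parasitemia final) with compounds for 96 hours at 37 C, 5% CO2. Growth inhibition read as loss of luminescence after adding luciferase detection reagent.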
CHX counter: counter-screen hit for Shiga toxin inhibitors, cycloheximide; cell reporter, cycloheximide protein synthesis inhibition counterscreen; max response, %; 12% of 300,000 active; AID 2314; in the data active = max response mostly above about 13%, no sharp cut-off; inactive = mostly below about 14%; also: read at 38.3 µM for the half of the compounds with a filed dose; 0% is about no effect
Starred values were filed as active, the others as inactive; ? = inconclusive; . = not tested or not shown; ! = not active in a repeat. Unless noted, calls follow the shape of the dose curve; as a rule, active = well fitted inhibition curve with a large enough effect; inconclusive = small, poorly fitted or top-dose-only effect, or another doubt; inactive = no such curve, though single readings can be large or run the other way.

SMILES	NS1 inh	Shiga inhibitor	Pf growth 48h	Pf growth 96h	CHX counter
Cc1[nH]cnc1C(=O)N/N=C/c1ccc([N+](=O)[O-])s1	-4%	55*	?	1.9µM*	24*
CCn1c2ccccc2c2cc(NC(=O)c3cccc(OC)c3OC)ccc21	?	16	-15%	4.1µM*	2
COCCN1Cc2cccc(C(=O)Nc3ccc(-c4nc5ccccc5[nH]4)cc3)c2C1=O	7%	12	?	?	11*
c1coc(CNc2c3c(nc4ncnn24)CCC3)c1	2%	-11	.	-19%	-5
C/C(=N\NC(=O)c1cccc(O)c1)c1ccc(NC(=O)Cc2ccccc2)cc1	-2%	69*	2%	-13%	34*
CCCOc1ccc(/C(O)=C2/C(=O)C(=O)N(CCCn3ccnc3)C2c2cccnc2)cc1 (stereo not given)	-46%	-5	-21%	3%	-3
COCc1nc2oc3ccc(F)cc3c(=O)c2cc1C(=O)OC	-1%	3	68%	82%	14
Cc1ccc(O)c(-c2[nH]ncc2C(=O)c2ccc(Cl)cc2)c1	-3%	4	?	-13%	-2
COc1ccc(CCNC(=O)Cn2cccc2C(=O)c2ccccc2C)cc1OC	-9%	-12	-27%	9.3µM*	1
CC(C)C[C@H](NC(=O)c1nc[nH]c1C(=O)N1CCN(C(=O)OC(C)(C)C)CC1)C(=O)OCc1ccccc1	-9%	9	?	?	0
Cc1cccc(C(=O)c2cn[nH]c2-c2ccc(C)cc2O)c1	-26%	.	-22%	?	-2
COc1ccc(-c2cc(C(=O)N3CCOCC3)no2)cc1	-12%	49	157%	-13%	30*
OCC[C@H]1C[C@@H](O)[C@H](O)[C@]2(Cc3ccccc3O2)O1	.	.	1%	57%	.
CCOc1ncccc1C(=O)NCCCSc1ccccc1	-11%	16	-10%	-14%	1
COc1cccc(-c2nc3ccc([N+](=O)[O-])cc3o2)c1	.	29*	58%	0%	12
Cc1cc(NC(=O)CSc2nc3cc(Cl)ccc3o2)no1	0%	-7	8.3µM*	56%	-3
COc1ccc(S(=O)(=O)NCC(c2ccco2)N2CCc3ccccc32)cc1 (stereo not given)	.	.	9.3µM*	?	.
CCC(C)c1ccc(O)c(NC(=O)c2cccnc2)c1 (stereo not given)	-107%	-15	.	?	-2
CC(=O)N1CCC(=NNc2ncc(C(F)(F)F)cc2Cl)CC1	3%	10	0%	51%	-2
COC(=O)c1cccc(C23CC4(C2)[C@H](CN(C)[C@@H]4c2ccccc2)C3c2ccccc2)c1 (stereo not given in full)	6%	-7	12µM*	?	11
N#CCSc1nnc(C2CCCCC2)n1Cc1ccccc1	-1%	-4	-15%	3.3µM*	-2
Cc1ccc2oc3nc(C)c(C(=O)O)cc3c(=O)c2c1	3%	35	205%	475%	41*
NC(=O)COc1ccc(/C=N\NC(=O)c2ccc(-c3ccccc3)cc2)cc1	11%	-23	11%	?	3
COc1ccc(N(C)S(=O)(=O)c2cccc(C(=O)Nc3cc(OC)ccc3OC)c2)cc1	.	-9	?	?	-4
COc1ccc(C(=O)c2nccc3cc(OC)c(OC)cc23)cc1OC	.	.	1.2µM*	0.74µM*	.
SMILES	NS1 inh	Shiga inhibitor	Pf growth 48h	Pf growth 96h	CHX counter
O=C(c1ccccc1)N1CCCC(c2nc3c(nnn3Cc3ccccc3)c(=O)[nH]2)C1 (stereo not given)	0%	-7	13µM*	39%	8
COc1ccc(C2CC(c3cccs3)=NN2C(=O)CCl)cc1OC (stereo not given)	-2%	42*	?	?	29*
CC1=C(C(=O)OCC2CCCO2)C(c2cccc(C(F)(F)F)c2)C2=C(CC(c3ccco3)CC2=O)N1 (stereo not given)	18%	18	13µM*	.	3
COC(=O)CCC(=O)OC1(C)C(=O)C=C2C=C(C3CC3)N(C3CCCCC3)C=C2C1=O (stereo not given)	6%	18	?	?	1
CC(NC(=O)C1CCN(C(=O)[C@@H]2Cc3ccccc3CN2)CC1)c1ccccc1 (stereo not given in full)	-12%	-8	2%	1%	-2
O=C(/C=C/c1ccco1)Nc1ccc2c(c1)OCO2	.	113*	412%	372%	38*
COC(=O)c1sc(N2C(=O)C(O)=C(C(=O)c3ccc(C)o3)C2c2ccc(F)cc2)nc1C (stereo not given)	15%	-7	3%	35%	-3
O=C(Nc1ccccc1C(=O)Nc1ccc(Br)cn1)c1cccc([N+](=O)[O-])c1	12%	11	38%	0%	-2
